The text below walks through data of ChEMBL document CHEMBL1961873, “Compounds: GSK PKIS; Assays: Nanosyn kinase panel” (2012).

By inhibition is commonly meant the relative decrease from the control value, in per cent.

Assay [1] addresses Mitogen-activated protein kinase kinase kinase kinase 4 (Homo sapiens) (UniProt O95819). As to conditions: at 1 µM.
Assay [2] deals with Dual specificity mitogen-activated protein kinase kinase 1 (Homo sapiens) (UniProt Q02750). As to conditions: at 0.1 µM.
For assay [3] the target is unchanged. As to conditions: at 1 µM.
For assay [4], the target named is Misshapen-like kinase 1 (Homo sapiens) (UniProt Q8N4C8). As to conditions: at 0.1 µM.
Chain of Misshapen-like kinase 1 (Homo sapiens) (Q8N4C8 whole entry, looked up): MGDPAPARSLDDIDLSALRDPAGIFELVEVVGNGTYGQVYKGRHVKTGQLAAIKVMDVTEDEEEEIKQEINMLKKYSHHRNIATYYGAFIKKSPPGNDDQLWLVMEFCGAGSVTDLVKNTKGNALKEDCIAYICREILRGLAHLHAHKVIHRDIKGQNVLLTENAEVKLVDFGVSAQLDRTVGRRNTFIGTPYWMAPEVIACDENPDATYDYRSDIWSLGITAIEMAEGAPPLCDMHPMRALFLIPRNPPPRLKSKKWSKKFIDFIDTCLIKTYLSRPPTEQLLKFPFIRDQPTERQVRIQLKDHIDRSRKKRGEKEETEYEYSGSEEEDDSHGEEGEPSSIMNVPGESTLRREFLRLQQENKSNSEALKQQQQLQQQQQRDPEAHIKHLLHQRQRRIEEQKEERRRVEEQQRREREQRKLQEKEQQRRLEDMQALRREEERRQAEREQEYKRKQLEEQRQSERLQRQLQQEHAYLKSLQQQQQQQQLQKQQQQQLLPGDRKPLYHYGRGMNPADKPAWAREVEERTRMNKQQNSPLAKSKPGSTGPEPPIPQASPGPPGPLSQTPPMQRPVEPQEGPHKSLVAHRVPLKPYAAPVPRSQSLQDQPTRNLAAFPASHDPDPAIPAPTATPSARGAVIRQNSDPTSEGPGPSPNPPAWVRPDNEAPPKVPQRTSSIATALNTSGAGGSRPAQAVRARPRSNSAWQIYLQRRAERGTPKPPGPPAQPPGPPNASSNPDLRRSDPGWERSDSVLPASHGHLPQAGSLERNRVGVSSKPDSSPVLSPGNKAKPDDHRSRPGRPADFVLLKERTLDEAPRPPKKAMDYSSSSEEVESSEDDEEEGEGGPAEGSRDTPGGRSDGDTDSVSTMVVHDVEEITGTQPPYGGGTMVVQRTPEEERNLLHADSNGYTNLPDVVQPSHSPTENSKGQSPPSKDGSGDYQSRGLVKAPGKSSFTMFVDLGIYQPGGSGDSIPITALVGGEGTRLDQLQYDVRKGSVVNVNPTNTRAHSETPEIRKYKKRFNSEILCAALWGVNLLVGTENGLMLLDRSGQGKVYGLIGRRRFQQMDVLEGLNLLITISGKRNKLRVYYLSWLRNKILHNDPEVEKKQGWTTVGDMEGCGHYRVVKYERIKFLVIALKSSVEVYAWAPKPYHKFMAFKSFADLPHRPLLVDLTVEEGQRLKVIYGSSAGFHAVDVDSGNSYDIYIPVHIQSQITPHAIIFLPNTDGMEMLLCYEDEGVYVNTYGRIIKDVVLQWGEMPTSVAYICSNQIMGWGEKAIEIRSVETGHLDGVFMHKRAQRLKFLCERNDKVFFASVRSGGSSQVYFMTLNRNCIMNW
For assay [5] the target is unchanged. As to conditions: at 1 µM.
The target of assay [6] is T1, Serine/threonine-protein kinase 4 (Homo sapiens) (UniProt Q13043).
T1 sequence (whole entry): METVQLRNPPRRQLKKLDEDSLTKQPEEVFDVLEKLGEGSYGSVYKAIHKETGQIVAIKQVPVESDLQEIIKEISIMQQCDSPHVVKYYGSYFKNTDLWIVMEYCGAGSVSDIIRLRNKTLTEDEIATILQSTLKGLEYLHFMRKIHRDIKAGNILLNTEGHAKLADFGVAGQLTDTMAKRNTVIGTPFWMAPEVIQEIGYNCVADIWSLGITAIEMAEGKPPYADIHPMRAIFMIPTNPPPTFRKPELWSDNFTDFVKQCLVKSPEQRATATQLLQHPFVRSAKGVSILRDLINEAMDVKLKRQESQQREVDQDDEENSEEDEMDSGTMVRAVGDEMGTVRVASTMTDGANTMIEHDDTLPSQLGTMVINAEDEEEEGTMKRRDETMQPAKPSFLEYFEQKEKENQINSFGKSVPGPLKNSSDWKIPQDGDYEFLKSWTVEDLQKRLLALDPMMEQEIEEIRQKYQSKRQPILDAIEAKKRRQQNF
As to conditions: at 0.1 µM.

For assay [7], the target named is T1, Serine/threonine-protein kinase 4 (Homo sapiens). As to conditions: at 1 µM.
For assay [8], the target named is T2, Serine/threonine-protein kinase 3 (Homo sapiens) (UniProt Q13188).
T2 sequence (whole entry): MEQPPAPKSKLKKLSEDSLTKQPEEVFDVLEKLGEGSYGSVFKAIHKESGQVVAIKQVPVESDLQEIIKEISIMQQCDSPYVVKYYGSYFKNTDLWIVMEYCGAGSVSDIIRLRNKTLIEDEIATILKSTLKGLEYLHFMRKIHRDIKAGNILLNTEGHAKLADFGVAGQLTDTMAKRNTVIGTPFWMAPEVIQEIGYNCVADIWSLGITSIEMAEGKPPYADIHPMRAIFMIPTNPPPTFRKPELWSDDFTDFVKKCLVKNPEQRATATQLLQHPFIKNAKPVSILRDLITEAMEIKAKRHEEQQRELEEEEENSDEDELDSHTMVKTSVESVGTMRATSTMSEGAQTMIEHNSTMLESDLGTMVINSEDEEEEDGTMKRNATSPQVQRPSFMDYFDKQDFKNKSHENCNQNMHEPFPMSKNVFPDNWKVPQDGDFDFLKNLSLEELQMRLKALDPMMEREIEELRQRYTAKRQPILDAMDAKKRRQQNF
As to conditions: at 0.1 µM.

The target of assay [9] is T2, Serine/threonine-protein kinase 3 (Homo sapiens). As to conditions: at 1 µM.
In assay [10] the target is Serine/threonine-protein kinase 26 (Homo sapiens) (UniProt Q9P289). As to conditions: at 0.1 µM.
The target is the same in assay [11]. As to conditions: at 1 µM.
Assay [12] addresses Serine/threonine-protein kinase PAK 1 (Homo sapiens) (UniProt Q13153). As to conditions: at 0.1 µM.
For assay [13] the target is unchanged. As to conditions: at 1 µM.
Assay [14] has as its target Serine/threonine-protein kinase PAK 2 (Homo sapiens) (UniProt Q13177). As to conditions: at 0.1 µM.
Assay [15] shares this target. As to conditions: at 1 µM.
The target of assay [16] is Serine/threonine-protein kinase PAK 3 (Homo sapiens) (UniProt O75914). As to conditions: at 0.1 µM.
Chain of Serine/threonine-protein kinase PAK 3 (Homo sapiens) (O75914 whole entry, looked up): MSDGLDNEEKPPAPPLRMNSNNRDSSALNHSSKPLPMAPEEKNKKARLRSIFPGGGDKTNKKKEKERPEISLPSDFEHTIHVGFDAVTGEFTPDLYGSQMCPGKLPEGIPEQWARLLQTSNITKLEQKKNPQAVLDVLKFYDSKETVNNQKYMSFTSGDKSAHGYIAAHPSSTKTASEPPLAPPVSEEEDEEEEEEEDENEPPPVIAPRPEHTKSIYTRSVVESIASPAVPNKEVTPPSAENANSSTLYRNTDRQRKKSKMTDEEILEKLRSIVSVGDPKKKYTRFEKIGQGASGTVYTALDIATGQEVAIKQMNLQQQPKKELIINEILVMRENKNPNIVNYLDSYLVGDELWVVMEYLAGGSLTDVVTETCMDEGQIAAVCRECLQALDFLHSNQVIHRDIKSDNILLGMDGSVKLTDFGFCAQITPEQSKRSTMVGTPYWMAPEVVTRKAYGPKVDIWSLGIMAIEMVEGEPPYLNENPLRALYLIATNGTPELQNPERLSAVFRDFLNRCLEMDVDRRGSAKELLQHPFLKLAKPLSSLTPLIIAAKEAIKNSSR
For assay [17] the target is unchanged. As to conditions: at 1 µM.
The target of assay [18] is Serine/threonine-protein kinase PAK 5 (Homo sapiens) (UniProt Q9P286). As to conditions: at 0.1 µM.
Chain of Serine/threonine-protein kinase PAK 5 (Homo sapiens) (Q9P286 whole entry, looked up): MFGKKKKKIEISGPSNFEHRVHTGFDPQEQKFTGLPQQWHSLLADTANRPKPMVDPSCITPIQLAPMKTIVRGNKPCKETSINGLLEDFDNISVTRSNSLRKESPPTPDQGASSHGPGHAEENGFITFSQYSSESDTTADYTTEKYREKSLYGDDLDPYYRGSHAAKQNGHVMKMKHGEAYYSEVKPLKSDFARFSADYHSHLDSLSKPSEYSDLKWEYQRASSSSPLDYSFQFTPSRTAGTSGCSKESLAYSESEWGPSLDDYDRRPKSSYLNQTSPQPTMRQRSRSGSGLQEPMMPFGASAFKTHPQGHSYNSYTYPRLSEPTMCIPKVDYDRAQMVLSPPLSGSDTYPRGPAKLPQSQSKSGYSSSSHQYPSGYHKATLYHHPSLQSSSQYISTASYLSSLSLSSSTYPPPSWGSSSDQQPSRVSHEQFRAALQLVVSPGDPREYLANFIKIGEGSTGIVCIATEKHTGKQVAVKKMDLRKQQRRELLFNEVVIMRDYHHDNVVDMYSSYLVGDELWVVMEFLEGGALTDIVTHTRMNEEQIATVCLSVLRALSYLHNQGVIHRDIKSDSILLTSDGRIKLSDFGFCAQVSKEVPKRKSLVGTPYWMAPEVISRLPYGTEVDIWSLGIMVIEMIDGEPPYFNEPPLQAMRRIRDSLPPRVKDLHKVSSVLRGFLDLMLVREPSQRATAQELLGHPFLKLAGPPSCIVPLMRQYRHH
Assay [19] shares this target. As to conditions: at 1 µM.
Assay [20] deals with Serine/threonine-protein kinase PAK 6 (Homo sapiens) (UniProt Q9NQU5). As to conditions: at 0.1 µM.
Chain of Serine/threonine-protein kinase PAK 6 (Homo sapiens) (Q9NQU5 whole entry, looked up): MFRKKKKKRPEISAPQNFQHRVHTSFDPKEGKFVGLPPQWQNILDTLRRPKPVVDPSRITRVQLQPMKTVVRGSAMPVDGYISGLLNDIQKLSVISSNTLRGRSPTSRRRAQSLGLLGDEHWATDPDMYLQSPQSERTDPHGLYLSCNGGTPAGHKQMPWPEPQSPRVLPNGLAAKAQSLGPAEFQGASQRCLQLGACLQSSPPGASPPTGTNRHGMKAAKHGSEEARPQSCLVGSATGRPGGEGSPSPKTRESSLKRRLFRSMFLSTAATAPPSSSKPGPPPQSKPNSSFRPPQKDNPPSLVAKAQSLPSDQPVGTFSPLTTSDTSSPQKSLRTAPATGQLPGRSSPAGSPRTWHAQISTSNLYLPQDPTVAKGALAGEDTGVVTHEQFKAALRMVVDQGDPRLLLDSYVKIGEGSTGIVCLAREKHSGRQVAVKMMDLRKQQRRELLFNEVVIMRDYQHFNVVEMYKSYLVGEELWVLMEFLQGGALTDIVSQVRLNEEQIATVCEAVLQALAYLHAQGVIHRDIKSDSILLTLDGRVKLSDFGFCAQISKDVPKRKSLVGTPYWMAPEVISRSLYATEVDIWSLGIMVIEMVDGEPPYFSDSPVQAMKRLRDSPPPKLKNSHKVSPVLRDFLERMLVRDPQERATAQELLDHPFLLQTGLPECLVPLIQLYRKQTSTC

Chain of Dual specificity mitogen-activated protein kinase kinase 1 (Homo sapiens) (Q02750 whole entry): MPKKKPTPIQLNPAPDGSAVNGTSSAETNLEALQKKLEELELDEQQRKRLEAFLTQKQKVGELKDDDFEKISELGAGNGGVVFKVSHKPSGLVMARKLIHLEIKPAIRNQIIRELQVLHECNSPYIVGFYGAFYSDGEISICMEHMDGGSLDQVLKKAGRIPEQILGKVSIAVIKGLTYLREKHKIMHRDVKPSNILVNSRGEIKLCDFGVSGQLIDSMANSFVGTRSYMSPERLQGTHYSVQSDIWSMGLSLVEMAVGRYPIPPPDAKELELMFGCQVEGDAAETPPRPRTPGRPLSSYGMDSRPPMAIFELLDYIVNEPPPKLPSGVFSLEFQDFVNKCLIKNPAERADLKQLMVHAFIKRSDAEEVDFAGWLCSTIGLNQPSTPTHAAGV
Chain of Serine/threonine-protein kinase PAK 2 (Homo sapiens) (Q13177 whole entry): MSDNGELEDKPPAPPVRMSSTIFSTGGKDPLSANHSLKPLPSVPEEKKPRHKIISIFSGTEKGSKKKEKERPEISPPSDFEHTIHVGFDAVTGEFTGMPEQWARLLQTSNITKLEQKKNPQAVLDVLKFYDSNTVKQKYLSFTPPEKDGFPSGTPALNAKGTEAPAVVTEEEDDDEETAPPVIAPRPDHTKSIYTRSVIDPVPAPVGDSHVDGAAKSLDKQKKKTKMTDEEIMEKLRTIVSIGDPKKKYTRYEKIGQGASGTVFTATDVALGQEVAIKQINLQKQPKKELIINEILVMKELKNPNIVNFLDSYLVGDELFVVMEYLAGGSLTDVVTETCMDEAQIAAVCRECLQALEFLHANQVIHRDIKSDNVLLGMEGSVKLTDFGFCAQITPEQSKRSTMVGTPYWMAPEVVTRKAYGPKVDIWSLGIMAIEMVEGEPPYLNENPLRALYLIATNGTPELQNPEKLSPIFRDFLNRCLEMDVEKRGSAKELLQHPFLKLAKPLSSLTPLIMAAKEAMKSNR
Chain of Serine/threonine-protein kinase PAK 1 (Homo sapiens) (Q13153 whole entry): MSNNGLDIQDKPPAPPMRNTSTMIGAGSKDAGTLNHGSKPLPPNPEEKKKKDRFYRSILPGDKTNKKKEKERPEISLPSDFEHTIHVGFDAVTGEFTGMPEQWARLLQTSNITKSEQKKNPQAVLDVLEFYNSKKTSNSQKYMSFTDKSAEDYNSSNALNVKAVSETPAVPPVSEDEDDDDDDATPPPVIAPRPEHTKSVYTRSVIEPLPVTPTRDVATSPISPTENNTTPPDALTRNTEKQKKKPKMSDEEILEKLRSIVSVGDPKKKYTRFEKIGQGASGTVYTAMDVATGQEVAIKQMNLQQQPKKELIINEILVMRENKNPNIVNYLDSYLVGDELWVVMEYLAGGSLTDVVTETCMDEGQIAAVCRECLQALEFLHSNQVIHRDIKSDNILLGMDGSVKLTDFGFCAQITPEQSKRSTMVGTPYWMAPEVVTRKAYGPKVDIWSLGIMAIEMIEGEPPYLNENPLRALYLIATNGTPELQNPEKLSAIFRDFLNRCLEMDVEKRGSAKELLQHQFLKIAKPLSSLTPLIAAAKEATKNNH

Take `Clc1ccc(CNc2nccc(-c3cnn4ncccc34)n2)cc1`: the inhibition in assay [1] worked out at 16.3%; in [2] it was 0.08%; in assay [3], 2.12%; in assay [4], 1.36%; in [5], 10.7%; in assay [6], 3.22%. The inhibition in assay [7] was 5.84%; in assay [8] it was 2.53%; in [9], 3.57%; in [10] it was -0.31%; in assay [11], 1.18%; in assay [12] it was -2.27%. Moreover, the inhibition is -0.13% in [13]; 0.78% in assay [14]; 0.67% in [15]; -0.26% in assay [16]; 0.29% in assay [17]; 8.39% in assay [18]. Further, the inhibition in assay [19] is 2.06%.

Take `COc1ccc2ncn(-c3cc(O[C@H](C)c4ccccc4Cl)c(C(N)=O)s3)c2c1`: the inhibition in assay [1] worked out at 5.82%; in [2] it was 2.51%; in assay [3], 2.76%; in assay [4], 5.84%; in [5], 5.42%; in assay [6] it was 3.89%. For the same molecule, the inhibition in assay [7] is 13%; in assay [8], 6.32%; in [9], 13.2%; in assay [10], -2.67%; in assay [11] it was -5.03%; in assay [12], 3.16%. Also, the inhibition in assay [13] was 7.26%; in assay [14], 1.84%; in assay [15], 1.19%; in [16], 5.49%; in assay [17] it was 6.75%; in assay [18], 1.71%. Moreover, the inhibition in [19] is 3.63%; in [20], -3.39%.

For `NS(=O)(=O)c1ccc(N/N=C2\C(=O)Nc3ccc(-c4cnco4)cc32)cc1`, the inhibition in assay [1] stood at 77.6%; in assay [2] it was 2.18%; in [3], 5.31%; in assay [4] it was 51.6%; in [5], 75.8%; in assay [6], 43.8%. Moreover, the inhibition in assay [7] came to 76.8%; in [8] it was 33.4%; in assay [9], 73.2%; in [10], 0.61%; in assay [11] it was 11.1%; in [12], 2.52%. Further, the inhibition in assay [13] turned out to be 3.12%; in [14] it was 0.33%; in [15] it was 0.86%; in assay [16], 1.7%; in assay [17] it was 2.52%; in assay [18], 0.27%. Also, the inhibition in [19] was -0.09%.

`NC(=O)Cc1ccccc1Oc1nccc(-c2c(-c3ccc(F)cc3)ncn2C2CCNCC2)n1`: the inhibition in [1] was determined as 6.68%; in assay [2] it was 2.01%; in assay [3], 2.53%; in assay [4] it was 4.37%; in [5], 6.95%; in [6] it was 1.4%. Also, the inhibition is 3.79% in assay [7]; 2.69% in assay [8]; 4.24% in assay [9]; -0.95% in assay [10]; -1.77% in assay [11]; 4.71% in assay [12]. For the same molecule, the inhibition in assay [13] is 7.55%; in assay [14], 1.39%; in assay [15], 1.36%; in assay [16], 0.09%; in assay [17], 3.36%; in assay [18] it was -1.8%. Also, the inhibition in assay [19] was -2.81%; in assay [20], 1.97%.

Consider `O=C(Nc1n[nH]c2nc(-c3ccco3)ccc12)C1CC1`, for which the inhibition was 32.1% in assay [1]; -0.04% in assay [2]; 0.75% in [3]; 3.07% in [4]; 18.1% in [5]; 1.17% in assay [6]. In addition, the inhibition in assay [7] is 1.95%; in [8] it was 0%; in assay [9] it was -0.23%; in assay [10], 0.08%; in [11] it was 1.1%; in [12], 0.35%. Also, the inhibition in [13] was 1.74%; in [14], 0.42%; in assay [15] it was -0.03%; in assay [16] it was 0.51%; in assay [17], 0.64%; in [18], 5.55%. The values for the inhibition in assay [19] and in [20] were 3.74% and 6.27%, respectively.

Consider `CS(=O)(=O)CCNCc1ccc(-c2ccc3ncnc(Nc4ccc(OCc5ccccc5)c(Br)c4)c3c2)o1`, for which the inhibition in [1] was determined as 6.29%; in assay [2] it was 1.96%; in assay [3], 1.78%; in [4], 4.51%; in assay [5], 5.24%; in [6], 2.67%. Moreover, the inhibition in assay [7] was 2.76%; in assay [8], 4.32%; in assay [9], 5.08%; in [10], -0.82%; in assay [11], -1.33%; in assay [12] it was 5.64%. The inhibition in assay [13] turned out to be 8.98%; in [14] it was 0.93%; in assay [15], 1.63%; in [16], 5.05%; in [17] it was 4.4%; in assay [18], 1.46%. Further, the results for the inhibition in assay [19] and in assay [20] were 0.13% and -8.08%, respectively.

Regarding `c1ccc(-c2n[nH]cc2-c2ccnc(-c3ccc(OCCN4CCOCC4)cc3)c2)nc1`, the inhibition in [1] was 77.5%; in assay [2], -0.91%; in assay [3] it was -0.3%; in [4], 20.2%; in assay [5], 69.2%; in assay [6], 1.73%. Moreover, the inhibition was 2.13% in [7]; 2.06% in [8]; 0.12% in assay [9]; 5.82% in assay [10]; 2.93% in assay [11]; -0.81% in [12]. In addition, the inhibition was 5.57% in assay [13]; 1.69% in [14]; 0.57% in assay [15]; 3.54% in [16]; 3.78% in [17]; -6.65% in assay [18]. Also, the values for the inhibition in [19] and in [20] were 4.04% and 7.57%, respectively.
